Test results published in PubChem BioAssay AID1159580 (chemical genetic matrix, 2015).
Screen size: about 5,500 compounds; about 2,000 (36%) were called active. Roughly 18% stayed inconclusive and do not appear here. Some of the results follow. Unmarked numbers belong to inactive results. No stated cut-off is given here; in the data, active means normalized growth mostly below about 0.91 (no sharp cut-off); inconclusive means no clear call, values can overlap the other calls; inactive means mostly above about 0.92.

Experiment: chemical genetic growth profiling, strain panel (AID 1159580);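 further: tested at 20 µM; growth read once vehicle control cultures reached saturation at 30 °C; 1 = growth at the plate median or of vehicle wells; lower values mean less growth of the strain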
Conditions: growth OD

Question: Which normalized growth (S. cerevisiae deletion strains, locus YJR066W, strain TOR1, hits give low values) does the source give for `CC1CC[C@@]2(OC1)O[C@H]1CC3C4CC[C@@H]5C[C@@H](O)CC[C@]5(C)C4CC[C@]3(C)[C@H]1[C@@H]2C` (some centres not stated) here?
Answer: 0.937

Question: And the normalized growth (S. cerevisiae deletion strains, locus YJR075W, strain HOC1, hits give low values)?
Answer: 1.03

Question: What about the normalized growth (S. cerevisiae deletion strains, locus YKL009W, strain mrt4, hits give low values) of the same compound?
Answer: 0.988

Question: What about the normalized growth (S. cerevisiae deletion strains, locus YKL068W, hits give low values) of the same compound?
Answer: 0.985

Question: And the normalized growth (S. cerevisiae deletion strains, locus YKL085W, strain MDH1 (second series), hits give low values)?
Answer: 0.969

Question: What about the normalized growth (S. cerevisiae deletion strains, locus YKL085W, strain MDH1, hits give low values) of the same compound?
Answer: 0.969

Question: And the normalized growth (S. cerevisiae deletion strains, locus YKL160W, strain elf1, hits give low values)?
Answer: 1.02

Question: What about the normalized growth (S. cerevisiae deletion strains, locus YKL190W, strain CNB1, hits give low values) of the same compound?
Answer: 1.03

Question: What about the normalized growth (S. cerevisiae deletion strains, locus YKR001C, strain vps1, hits give low values) of the same compound?
Answer: 1.01

Question: And the normalized growth (S. cerevisiae deletion strains, locus YKR026C, strain gcn3, hits give low values)?
Answer: 1.03

Question: What about the normalized growth (S. cerevisiae deletion strains, locus YKR091W, strain srl3, hits give low values) of the same compound?
Answer: 1.11 [resistant] (active)

Question: What about the normalized growth (S. cerevisiae deletion strains, locus YLL001W, strain dnm1, hits give low values) of the same compound?
Answer: 1.18 [resistant] (active)

Question: What about the normalized growth (S. cerevisiae deletion strains, locus YLL026W, hits give low values) of the same compound?
Answer: 1.02

Question: What about the normalized growth (S. cerevisiae deletion strains, locus YLL041C, strain sdh2, hits give low values) of the same compound?
Answer: 1.02

Question: What about the normalized growth (S. cerevisiae deletion strains, locus YLR027C, strain aat2, hits give low values) of the same compound?
Answer: 1.05

Question: What about the normalized growth (S. cerevisiae deletion strains, locus YLR039C, strain RIC1, hits give low values) of the same compound?
Answer: 1.09

Question: What about the normalized growth (S. cerevisiae deletion strains, locus YLR058C, strain SHM2, hits give low values) of the same compound?
Answer: 1.04

Question: And the normalized growth (S. cerevisiae deletion strains, locus YLR102C, strain apc9, hits give low values)?
Answer: 1.01

Question: What about the normalized growth (S. cerevisiae deletion strains, locus YLR113W, strain HOG1, hits give low values) of the same compound?
Answer: 0.996

Question: What about the normalized growth (S. cerevisiae deletion strains, locus YLR221C, strain rsa3, hits give low values) of the same compound?
Answer: 1.03

Question: And the normalized growth (S. cerevisiae deletion strains, locus YLR258W, strain gsy2, hits give low values)?
Answer: 1.03

Question: What about the normalized growth (S. cerevisiae deletion strains, locus YLR262C, strain YPT6 (second series), hits give low values) of the same compound?
Answer: 0.987

Question: And the normalized growth (S. cerevisiae deletion strains, locus YLR268W, strain sec22, hits give low values)?
Answer: 1.02

Question: What about the normalized growth (S. cerevisiae deletion strains, locus YLR320W, strain mms22, hits give low values) of the same compound?
Answer: 1.04

Question: And the normalized growth (S. cerevisiae deletion strains, locus YLR330W, strain CHS5, hits give low values)?
Answer: 1.02

Question: What about the normalized growth (S. cerevisiae deletion strains, locus YLR342W, strain FKS1 (second series), hits give low values) of the same compound?
Answer: 1.03

Question: And the normalized growth (S. cerevisiae deletion strains, locus YLR342W, strain FKS1, hits give low values)?
Answer: 1.03

Question: And the normalized growth (S. cerevisiae deletion strains, locus YLR357W, strain rsc2, hits give low values)?
Answer: 1.45 [resistant] (active)

Question: What about the normalized growth (S. cerevisiae deletion strains, locus YLR370C, strain arc18, hits give low values) of the same compound?
Answer: 1.02

Question: And the normalized growth (S. cerevisiae deletion strains, locus YLR371W, strain rom2, hits give low values)?
Answer: 1.01

Question: And the normalized growth (S. cerevisiae deletion strains, locus YLR384C, strain iki3, hits give low values)?
Answer: 1.01

Question: And the normalized growth (S. cerevisiae deletion strains, locus YLR418C, strain cdc73, hits give low values)?
Answer: 1.04

Question: What about the normalized growth (S. cerevisiae deletion strains, locus YML016C, strain PPZ1, hits give low values) of the same compound?
Answer: 1.02

Question: What about the normalized growth (S. cerevisiae deletion strains, locus YML032C, strain rad52, hits give low values) of the same compound?
Answer: 1.01

Question: What about the normalized growth (S. cerevisiae deletion strains, locus YML120C, strain ndi1, hits give low values) of the same compound?
Answer: 1.04

Question: And the normalized growth (S. cerevisiae deletion strains, locus YML124C, strain tub3, hits give low values)?
Answer: 0.998

Question: What about the normalized growth (S. cerevisiae deletion strains, locus YMR058W, strain fet3, hits give low values) of the same compound?
Answer: 1.02

Question: What about the normalized growth (S. cerevisiae deletion strains, locus YMR078C, strain ctf18, hits give low values) of the same compound?
Answer: 0.998

Question: And the normalized growth (S. cerevisiae deletion strains, locus YMR125W, strain sto1, hits give low values)?
Answer: 1.04

Question: What about the normalized growth (S. cerevisiae deletion strains, locus YMR129W, hits give low values) of the same compound?
Answer: 1.01

Question: What about the normalized growth (S. cerevisiae deletion strains, locus YMR205C, strain PFK2, hits give low values) of the same compound?
Answer: 1.02

Question: And the normalized growth (S. cerevisiae deletion strains, locus YMR223W, strain ubp8, hits give low values)?
Answer: 1

Question: What about the normalized growth (S. cerevisiae deletion strains, locus YMR231W, strain pep5, hits give low values) of the same compound?
Answer: 1.02

Question: And the normalized growth (S. cerevisiae deletion strains, locus YMR307W, strain GAS1, hits give low values)?
Answer: 1.21

Question: What about the normalized growth (S. cerevisiae deletion strains, locus YNL067W, strain RPL9B, hits give low values) of the same compound?
Answer: 1.03

Question: What about the normalized growth (S. cerevisiae deletion strains, locus YNL071W, strain lat1, hits give low values) of the same compound?
Answer: 1.04

Question: And the normalized growth (S. cerevisiae deletion strains, locus YNL183C, strain NPR1, hits give low values)?
Answer: 0.941

Question: And the normalized growth (S. cerevisiae deletion strains, locus YNL209W, strain ssb2, hits give low values)?
Answer: 1.01

Question: And the normalized growth (S. cerevisiae deletion strains, locus YNL233W, strain BNI4, hits give low values)?
Answer: 1.07

Question: What about the normalized growth (S. cerevisiae deletion strains, locus YNL248C, strain rpa49, hits give low values) of the same compound?
Answer: 1.02

Question: What about the normalized growth (S. cerevisiae deletion strains, locus YNL250W, strain rad50, hits give low values) of the same compound?
Answer: 1.05

Question: And the normalized growth (S. cerevisiae deletion strains, locus YNL271C, strain bni1, hits give low values)?
Answer: 1

Question: And the normalized growth (S. cerevisiae deletion strains, locus YNL298W, strain CLA4, hits give low values)?
Answer: 1.05

Question: And the normalized growth (S. cerevisiae deletion strains, locus YNL307C, strain MCK1, hits give low values)?
Answer: 1

Question: And the normalized growth (S. cerevisiae deletion strains, locus YNL322C, strain KRE1 (second series), hits give low values)?
Answer: 1.05

Question: What about the normalized growth (S. cerevisiae deletion strains, locus YNL322C, strain KRE1, hits give low values) of the same compound?
Answer: 1.02

Question: And the normalized growth (S. cerevisiae deletion strains, locus YNR049C, strain mso1, hits give low values)?
Answer: 1.02

Question: And the normalized growth (S. cerevisiae deletion strains, locus YNR052C, strain pop2, hits give low values)?
Answer: 0.995

Question: And the normalized growth (S. cerevisiae deletion strains, locus YOL012C, strain htz1)?
Answer: 1.12

Question: And the normalized growth (S. cerevisiae deletion strains, locus YOL147C, strain pex11, hits give low values)?
Answer: 1.03

Question: And the normalized growth (S. cerevisiae deletion strains, locus YOR001W, strain rrp6, hits give low values)?
Answer: 1.05

Question: And the normalized growth (S. cerevisiae deletion strains, locus YOR061W, strain CKA2, hits give low values)?
Answer: 1.02

Question: And the normalized growth (S. cerevisiae deletion strains, locus YOR069W, strain VPS5, hits give low values)?
Answer: 1.02

Question: And the normalized growth (S. cerevisiae deletion strains, locus YOR070C, strain gyp1, hits give low values)?
Answer: 1.01

Question: And the normalized growth (S. cerevisiae deletion strains, locus YOR080W, strain dia2, hits give low values)?
Answer: 1.02

Question: What about the normalized growth (S. cerevisiae deletion strains, locus YOR083W, strain WHI5, hits give low values) of the same compound?
Answer: 1.02

Question: And the normalized growth (S. cerevisiae deletion strains, locus YOR106W, strain vam3, hits give low values)?
Answer: 1.04

Question: And the normalized growth (S. cerevisiae deletion strains, locus YOR136W, strain idh2, hits give low values)?
Answer: 1.01

Question: What about the normalized growth (S. cerevisiae deletion strains, locus YOR144C, strain elg1, hits give low values) of the same compound?
Answer: 1

Question: And the normalized growth (S. cerevisiae deletion strains, locus YOR184W, strain ser1, hits give low values)?
Answer: 1

Question: And the normalized growth (S. cerevisiae deletion strains, locus YOR231W, strain MKK1, hits give low values)?
Answer: 0.99

Question: What about the normalized growth (S. cerevisiae deletion strains, locus YOR265W, strain rbl2, hits give low values) of the same compound?
Answer: 1.01

Question: And the normalized growth (S. cerevisiae deletion strains, locus YOR270C, strain vph1, hits give low values)?
Answer: 1.14

Question: And the normalized growth (S. cerevisiae deletion strains, locus YOR290C, strain snf2, hits give low values)?
Answer: 1.1

Question: And the normalized growth (S. cerevisiae deletion strains, locus YOR316C, strain cot1, hits give low values)?
Answer: 0.992

Question: What about the normalized growth (S. cerevisiae deletion strains, locus YPL051W, strain arl3, hits give low values) of the same compound?
Answer: 1.02

Question: And the normalized growth (S. cerevisiae deletion strains, locus YPL078C, strain atp4, hits give low values)?
Answer: 1.05

Question: What about the normalized growth (S. cerevisiae deletion strains, locus YPL106C, strain sse1, hits give low values) of the same compound?
Answer: 1.02

Question: What about the normalized growth (S. cerevisiae deletion strains, locus YPL240C, strain hsp82, hits give low values) of the same compound?
Answer: 1.02

Question: And the normalized growth (S. cerevisiae deletion strains, locus YPL241C, strain CIN2, hits give low values)?
Answer: 1.03

Question: And the normalized growth (S. cerevisiae deletion strains, locus YPL256C, strain CLN2, hits give low values)?
Answer: 0.984

Question: And the normalized growth (S. cerevisiae deletion strains, locus YPR119W, strain clb2, hits give low values)?
Answer: 1.01

Question: What about the normalized growth (S. cerevisiae deletion strains, locus YPR141C, strain kar3, hits give low values) of the same compound?
Answer: 1

Question: What about the normalized growth (S. cerevisiae deletion strains, locus YPR163C, strain tif3, hits give low values) of the same compound?
Answer: 1.01

Question: And the normalized growth (S. cerevisiae deletion strains, locus YPR167C, strain met16, hits give low values)?
Answer: 1.02

Question: What about the normalized growth (S. cerevisiae deletion strains, strain wtn01, hits give low values) of the same compound?
Answer: 1.01

Question: What about the normalized growth (S. cerevisiae strains, strain wild type, hits give low values) of the same compound?
Answer: 1.05
